Experimental data as given in PubChem BioAssay AID1159580 (chemical genetic matrix, 2015).
Several values for one entry are separate records, joined by “and”; a condition that tells them apart may be missing. Equal entries are not always repeated. The campaign covered roughly 5,500 compounds. About 2,000 (36%) were called active. Inconclusive results (about 18%) are left out. Cut-off read from the data, not from the text of the source: active = normalized growth mostly below about 0.91 (no sharp cut-off); inconclusive = no clear call, values can overlap the other calls; inactive = mostly above about 0.92. Some of the results follow.

Assay: chemical genetic growth profiling, strain panel (AID 1159580);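 note: tested at 20 µM; growth read once vehicle control cultures reached saturation at 30 °C; 1 = growth at the plate median or of vehicle wells; lower values mean less growth of the strain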
Conditions: S. cerevisiae deletion strains, growth OD

Measured: normalized growth

CC(CCC(=O)O)[C@H]1CCC2C3C(C[C@H](O)[C@@]21C)[C@@]1(C)CC[C@@H](O)C[C@H]1C[C@H]3O (some centres not stated)
inactive: locus YAL013W, strain DEP1, active compounds read low 1.01 | locus YAL021C, strain ccr4, active compounds read low 1.08 | locus YAL026C, strain drs2, active compounds read low 1.03 | locus YAL030W, strain snc1, active compounds read low 1.01 | locus YBL061C, strain skt5, active compounds read low 1 | locus YBR009C, strain hhf1, active compounds read low 1.05 | locus YBR021W, strain FUR4, active compounds read low 0.995 | locus YBR023C, strain chs3, active compounds read low 1.01 | locus YBR171W, strain sec66, active compounds read low 1.02 | locus YBR229C, strain ROT2, active compounds read low 1.01 | locus YBR231C, strain swc5, active compounds read low 1 | locus YBR279W, strain paf1, active compounds read low 1.02 | locus YCL011C, strain gbp2, active compounds read low 1.02 | locus YCL016C, strain dcc1, active compounds read low 1 | locus YCL029C, strain bik1, active compounds read low 1.02 | locus YCL061C, strain MRC1, active compounds read low 1.01 | locus YCL069W, strain vba3, active compounds read low 1.02 | locus YCR088W, strain abp1, active compounds read low 1.01 | locus YDL005C, strain med2, active compounds read low 1.01 | locus YDL035C, strain GPR1, active compounds read low 1.03 | locus YDL040C, strain nat1, active compounds read low 1.02 | locus YDL074C, strain BRE1, active compounds read low 1.02 | locus YDL101C, strain DUN1, active compounds read low 1.02 | locus YDL185W, strain tfp1, active compounds read low 1 | locus YDL192W, strain arf1, active compounds read low 1.01 | locus YDR001C, strain nth1, active compounds read low 1.02 | locus YDR069C, strain doa4, active compounds read low 1.02 | locus YDR101C, strain arx1, active compounds read low 0.985 | locus YDR137W, strain rgp1, active compounds read low 0.991 | locus YDR159W, strain sac3, active compounds read low 1.03 | locus YDR162C, strain NBP2, active compounds read low 1.02 | locus YDR195W, strain ref2 1.03 | locus YDR297W, strain sur2, active compounds read low 0.998 | locus YDR318W, strain mcm21, active compounds read low 1.01 | locus YDR334W, strain swr1, active compounds read low 1.03 | locus YDR335W, strain msn5, active compounds read low 0.986 | locus YDR388W, active compounds read low 1 | locus YDR392W, strain spt3, active compounds read low 0.958 | locus YDR502C, strain sam2, active compounds read low 1.01 | locus YEL003W, strain gim4, active compounds read low 1.02 | locus YEL037C, strain rad23, active compounds read low 1.03 | locus YEL061C, strain CIN8 (second series), active compounds read low 1.02 | locus YEL061C, strain CIN8, active compounds read low 1.03 | locus YER015W, strain faa2, active compounds read low 0.982 | locus YER016W, strain bim1, active compounds read low 0.99 | locus YER110C, active compounds read low 1 | locus YER111C, strain swi4, active compounds read low 1.03 | locus YER155C, strain BEM2 (second series), active compounds read low 1.02 | locus YER155C, strain BEM2, active compounds read low 1.01 | locus YER167W, strain BCK2, active compounds read low 1.02 | locus YFR010W, strain ubp6, active compounds read low 1.03 | locus YGL078C, strain dbp3, active compounds read low 1.01 | locus YGL086W, strain mad1, active compounds read low 1 | locus YGL167C, strain pmr1, active compounds read low 0.995 | locus YGL173C, strain kem1, active compounds read low 1.04 | locus YGL227W, strain vid30, active compounds read low 1.01 | locus YGL240W, strain doc1, active compounds read low 1.01 | locus YGL248W, strain PDE1, active compounds read low 1.02 | locus YGL253W, strain hxk2, active compounds read low 1.02 | locus YGR135W, strain pre9, active compounds read low 0.993 | locus YGR252W, strain gcn5, active compounds read low 0.965 | locus YHR013C, strain ard1, active compounds read low 1.03 | locus YHR027C, strain rpn1, active compounds read low 0.994 | locus YHR030C, strain SLT2, active compounds read low 1.01 and 0.992 | locus YHR079C, strain IRE1 (second series), active compounds read low 1 | locus YHR079C, strain IRE1, active compounds read low 0.975 | locus YHR094C, strain hxt1, active compounds read low 1 | locus YHR129C, strain ARP1, active compounds read low 1.02 | locus YHR142W, strain chs7, active compounds read low 1.05 | locus YHR200W, strain rpn10, active compounds read low 0.994 | locus YIL066C, strain RNR3, active compounds read low 1 | locus YIL073C, strain SPO22, active compounds read low 1 | locus YIL125W, strain kgd1, active compounds read low 1.01 | locus YIR030C, strain dcg1, active compounds read low 1 | locus YJL092W, strain hpr5, active compounds read low 1.01 | locus YJL095W, strain BCK1 (second series), active compounds read low 1.01 | locus YJL095W, strain BCK1, active compounds read low 1.02 and 0.977 | locus YJL115W, strain asf1, active compounds read low 1.03 | locus YJL129C, strain trk1, active compounds read low 1.05 | locus YJL134W, strain LCB3, active compounds read low 1.01 | locus YJL154C, strain vps35, active compounds read low 1.02 | locus YJL164C, strain tpk1, active compounds read low 1.06 | locus YJL166W, strain qcr8, active compounds read low 1.03 | locus YJL168C, strain set2, active compounds read low 1.01 | locus YJL187C, strain SWE1 (second series), active compounds read low 1.01 | locus YJL187C, strain SWE1, active compounds read low 1.01 | locus YJR043C, strain POL32, active compounds read low 0.994 | locus YJR066W, strain TOR1, active compounds read low 0.93 | locus YKL009W, strain mrt4, active compounds read low 0.959 | locus YKL068W, active compounds read low 1.02 | locus YKL085W, strain MDH1 (second series), active compounds read low 1 | locus YKL085W, strain MDH1, active compounds read low 1 | locus YKL160W, strain elf1, active compounds read low 0.995 | locus YKR001C, strain vps1, active compounds read low 1.01 | locus YKR026C, strain gcn3, active compounds read low 1.02 | locus YKR091W, strain srl3, active compounds read low 1.02 | locus YLL001W, strain dnm1, active compounds read low 0.989 | locus YLL026W, active compounds read low 1.01 | locus YLL041C, strain sdh2, active compounds read low 1.02 | locus YLR027C, strain aat2, active compounds read low 1.02 | locus YLR039C, strain RIC1, active compounds read low 1.09 | locus YLR058C, strain SHM2, active compounds read low 1.02 | locus YLR102C, strain apc9, active compounds read low 0.998 | locus YLR113W, strain HOG1, active compounds read low 0.983 | locus YLR221C, strain rsa3, active compounds read low 1.01 | locus YLR258W, strain gsy2, active compounds read low 1.04 | locus YLR262C, strain YPT6 (second series), active compounds read low 1.05 | locus YLR262C, strain YPT6, active compounds read low 1.11 | locus YLR268W, strain sec22, active compounds read low 0.986 | locus YLR320W, strain mms22, active compounds read low 1.03 | locus YLR330W, strain CHS5, active compounds read low 1.01 | locus YLR342W, strain FKS1 (second series), active compounds read low 1.01 | locus YLR342W, strain FKS1, active compounds read low 1 | locus YLR357W, strain rsc2, active compounds read low 1.01 | locus YLR370C, strain arc18, active compounds read low 0.999 | locus YLR371W, strain rom2, active compounds read low 1 | locus YLR384C, strain iki3, active compounds read low 0.991 | locus YLR418C, strain cdc73, active compounds read low 0.994 | locus YML016C, strain PPZ1, active compounds read low 1.03 | locus YML032C, strain rad52, active compounds read low 0.995 | locus YML120C, strain ndi1, active compounds read low 0.998 | locus YML124C, strain tub3, active compounds read low 1.01 | locus YMR058W, strain fet3, active compounds read low 1.03 | locus YMR078C, strain ctf18, active compounds read low 1 | locus YMR125W, strain sto1, active compounds read low 1.02 | locus YMR129W, active compounds read low 0.991 | locus YMR205C, strain PFK2, active compounds read low 1.02 | locus YMR223W, strain ubp8, active compounds read low 1.02 | locus YMR231W, strain pep5, active compounds read low 1.02 | locus YMR307W, strain GAS1, active compounds read low 0.983 | locus YNL067W, strain RPL9B, active compounds read low 1.02 | locus YNL071W, strain lat1, active compounds read low 1.03 | locus YNL128W, strain TEP1, active compounds read low 1.02 | locus YNL183C, strain NPR1, active compounds read low 0.925 | locus YNL209W, strain ssb2, active compounds read low 0.993 | locus YNL233W, strain BNI4, active compounds read low 1.01 | locus YNL248C, strain rpa49, active compounds read low 1.02 | locus YNL250W, strain rad50, active compounds read low 1.01 | locus YNL271C, strain bni1, active compounds read low 1 | locus YNL298W, strain CLA4, active compounds read low 0.999 | locus YNL307C, strain MCK1, active compounds read low 1 | locus YNL322C, strain KRE1 (second series), active compounds read low 1.01 | locus YNR049C, strain mso1, active compounds read low 0.986 | locus YNR052C, strain pop2, active compounds read low 1.03 | locus YOL006C, strain TOP1, active compounds read low 1.07 | locus YOL012C, strain htz1 1.17 | locus YOL147C, strain pex11, active compounds read low 1.01 | locus YOR001W, strain rrp6, active compounds read low 1.02 | locus YOR061W, strain CKA2, active compounds read low 1.02 | locus YOR069W, strain VPS5, active compounds read low 1.02 | locus YOR070C, strain gyp1, active compounds read low 1 | locus YOR080W, strain dia2, active compounds read low 1.01 | locus YOR083W, strain WHI5, active compounds read low 1.01 | locus YOR106W, strain vam3, active compounds read low 1.07 | locus YOR136W, strain idh2, active compounds read low 1.01 | locus YOR144C, strain elg1, active compounds read low 1 | locus YOR184W, strain ser1, active compounds read low 1 | locus YOR231W, strain MKK1, active compounds read low 0.981 | locus YOR265W, strain rbl2, active compounds read low 1 | locus YOR270C, strain vph1, active compounds read low 1.11 | locus YOR290C, strain snf2, active compounds read low 0.982 | locus YOR316C, strain cot1, active compounds read low 1 | locus YPL051W, strain arl3, active compounds read low 1.01 | locus YPL078C, strain atp4, active compounds read low 1.03 | locus YPL106C, strain sse1, active compounds read low 1.01 | locus YPL240C, strain hsp82, active compounds read low 0.996 | locus YPL256C, strain CLN2, active compounds read low 0.957 | locus YPR119W, strain clb2, active compounds read low 1 | locus YPR141C, strain kar3, active compounds read low 1.01 | locus YPR163C, strain tif3, active compounds read low 0.992 | locus YPR167C, strain met16, active compounds read low 1.03 | strain wtn01, active compounds read low 0.993
